The list is not random: actives were taken first. Their share in the collection is about 3.2%.
FMDV inh: antivirals against foot and mouth disease virus | 1.2% of 410,000 active | FMDV antiviral cell-based qHTS | AID 1159524 | Potency, µM (top dose mostly 57.9 µM), without a hit: top-dose activity change, negative = inhibition, hits mostly inhibitors; calls by dose curve; tested in HEK293T cells; also: read-out not given here; nearly all actives have a fitted effect of over 45% in size
Marburg entry inh: inhibitors of Marburg virus binding or cell entry; 1.8% of 300,000 active; Marburg virus pseudotyped entry inhibition, cell reporter; Potency, µM (series often up to 37.8 µM), for the others: at the top dose activity change, negative = inhibition, usual class: inhibitors; calls by dose curve; tested in HEK293 cells
VACV mCherry inh: inhibitors of vaccinia virus infection (mCherry reporter signal). Vaccinia virus mCherry reporter infection, fluorescence. Potency, µM (highest dose often 36.5 µM), inactives show top-dose activity change, negative = inhibition, most hits filed as inhibitors. 0.63% of 310,000 active. AID 720579; calls by dose curve; tested in A549 cells; also: nearly all actives have a fitted effect of over 35% in size
VACV Venus inh: inhibitors of vaccinia virus (Venus reporter). Vaccinia virus Venus reporter expression, fluorescence. Potency, µM (doses to about 36.5 µM), for inactives: top-dose activity change, negative = inhibition, hits mostly inhibitors. 0.46% of 330,000 active. AID 720580; calls by dose curve; tested in A549 cells; also: nearly all actives have a fitted effect of over 30% in size
LASV entry inh: inhibitors of Lassa virus binding or cell entry; Potency, µM (series often up to 37.9 µM), for inactives: at the highest dose activity change, negative = inhibition, hits mostly inhibitors; AID 540256; Lassa virus pseudotype entry inhibition, cell reporter; 1.2% of 300,000 active; calls by dose curve; tested in HEK293 cells; also: nearly all actives have a fitted effect of over 50% in size
* marks the source's active call; other numbers are inactive results; i = inactive; u = inconclusive; x = no result given; ! = not active in a repeat; [ ] = dose if it differs, or a comment. % is scaled to controls: 0 for no effect and ±100 for the full control effect; potency is read from the fitted curve at half-maximal effect.

SMILES | FMDV inh | Marburg entry inh | VACV mCherry inh | VACV Venus inh | LASV entry inh
CCOC(=O)NN=C1C[C@@H](O)[C@@H](O)[C@@H]2[C@H]3C(=O)N(C4CCCCC4)C(=O)[C@@H]3CC[C@@H]12 | x | -25%[14.2 µM] | x | x | 13%[14.3 µM]
O=C(CCCC(=O)N/N=C\c1ccccn1)N/N=C\c1ccccn1 | -19% | 0% | -3% | -7% | 4%
COC(=O)c1c(NC(=O)c2nc3ccccc3s2)sc2c1CC(C)(C)NC2(C)C | -28% | x | u | 11µM* | x
Cc1ccc(C(C)C)c(OCC(=O)Nc2ccccc2N2CCN(C)CC2)c1 | 32µM* | u | x | u | 10µM*
COC(=O)c1ccccc1-c1c2ccc(=N)cc-2oc2cc(N)ccc12 | 0% | u | 167% | x | 7.9µM*
CC(CCN1CCCc2nc(C)c(C)cc21)=NO[C@H](C)c1cn([C@H](CO)Cc2ccccc2)nn1 | x | -41%[14.2 µM] | x | x | x
Cc1ccc(S(=O)(=O)NC(=O)Nc2ccc(N(C)C)cc2)cc1 | 24% | u | u | u | 13µM*
CCCCC(=O)NCCNc1nc2c(c(=O)n(C)c(=O)n2C)n1Cc1ccc(F)cc1 | -29% | u | i | u | 9.2µM*
CC(OC(=O)C1CCN(S(=O)(=O)c2ccc(C(C)(C)C)cc2)CC1)C(=O)N(C)C1CCCCC1 (stereo not given) | 40µM* | x | x | x | x
COc1ccc(Nc2c3c(nc4ccccc24)CCCC3)cc1OC | -25% | 8.9µM* | u | -8% | -24%
O=C(C[n+]1ccccc1)N/N=C/c1ccc(Cl)c(Cl)c1 | -18% | 2% | -14% | -15% | -2%
O=C(NCCc1ccc(Cl)cc1)c1ccc(CS(=O)(=O)Cc2ccccc2F)o1 | 40µM* | x | -21% | -10% | u
S=c1[nH]nc(C2CC2c2ccc(Cl)cc2)n1-c1ccc(Cl)cc1 (stereo not given) | -12% | -21% | -27% | u | 16µM*
Cc1cc2c(s1)Nc1ccccc1N=C2N1CCN(C)CC1 | -7% | x | -4% | -18% | x
O=C(Nc1ccc(Cl)c(Cl)c1)c1cccc(S(=O)(=O)NCc2cccnc2)c1 | u | u | 28µM* | u | 13µM*
N#Cc1c(-c2ccccc2)nc(SCC(=O)Nc2ccc(OC(F)(F)Cl)cc2)[nH]c1=O | -21% | x | x | x | x
O=C(O)c1cccc(Nc2ccc3nonc3c2[N+](=O)[O-])c1 | -11% | x | x | x | x
Cc1ccc(C(=O)C(c2ccccc2)N2Cc3ccccc3C2=N)cc1 (stereo not given) | 32µM* | u | -25% | u | u
COc1ccccc1OCC(=O)Nc1nc2c(s1)CCCC2 | 20% | x | x | x | x
COc1ccc(C(=O)NC(c2ccc(Cl)cc2)c2cc(Cl)c3cccnc3c2O)cc1 (stereo not given) | -10% | x | 10µM* | u | -21%[46.1 µM]
CN1CCC2(CC1)[C@H]1CN(C)CC=C1C(C#N)=C(N)C2(C#N)C#N | x | -9% | x | x | x
C#CCOCCOCCOCCNc1nc(N2CCN(C(=O)CCCCCCCCCCNC(=O)[C@H](CCCCN)n3cc(CCCC(=O)O)nn3)CC2)nc(N2CCN(C(=O)CCCCCCCCCCNC(=O)[C@H](CCCN=C(N)N)n3cc(C[C@@H](C)CC)nn3)CC2)n1 | u | x | u | 11µM* | x
COc1ccc(C(=O)C(=O)N2CCN(c3ccccc3F)CC2)cc1 | -4% | x | -15% | -4% | x
CCCC(=O)OCCNc1cc(SCc2ccco2)c2nonc2c1[N+](=O)[O-] | 0% | u | 10µM* | u | u
O=c1[nH]c2c(-c3nc(-c4ccc(Cl)cc4)cs3)c(O)cn2c2ccccc12 | x | x | 26% | -3% | x
SMILES | FMDV inh | Marburg entry inh | VACV mCherry inh | VACV Venus inh | LASV entry inh
[O-]c1ccccc1-[n+]1c(-c2ccccc2)cc(-c2ccccc2)cc1-c1ccccc1 | 28µM* | x | -29% | -27% | x
CCOC(=O)c1ccc(NC(=O)c2cn(-c3ccccc3)nc2-c2ccncc2)cc1 | u | 7.1µM* | -10% | -7% | -25%
C[C@@H]1COc2cc(Br)ccc2S(=O)(=O)N1 | x | x | x | x | 1%[46.1 µM]
O=C(COC(=O)Cc1n[nH]c(=O)c2ccccc12)Nc1ccc(Cl)cc1F | -5% | x | x | x | x
O=C(O)c1ccc(-n2c(=O)c3ccccc3c3ccccc3c2=O)cc1 | 35µM* | -4%[46.1 µM] | -1% | -14% | 4%[46.1 µM]
Cc1nn(-c2nnc(NC3CCCCC3)nn2)c(C)c1Br | 11% | 3.5µM* | -22% | -19% | u
CC(C)N1C/C(=C/c2ccsc2)C(=O)/C(=C/c2ccsc2)C1 | 16µM* | u | -18% | -9% | 4µM*
Cc1ccc(NC2=C/C(=N/S(=O)(=O)c3cccs3)c3ccccc3C2=O)cc1C | -18% | -7% | i | -12% | 4%
FC(F)(F)c1cccc(Cn2c3[n+](c4ccc(C(F)(F)F)cc42)CCCCC3)c1 | -21% | u | -4% | -1% | -1%
COCCSc1nnc(NC(=O)CCS(=O)(=O)c2ccccc2)s1 | -1% | 11µM* | u | -28% | -11%
CS(=O)(=O)c1ccc(C(=O)OCC(=O)NC(=O)NC2CCCCC2)cc1[N+](=O)[O-] | x | x | -25% | -22% | x
O=C(Nc1ccc(Cl)cc1)/C(=C/c1cccc(O)c1)c1nc2ccccc2s1 | 10µM* | u | 11µM* | 10µM* | u
CCSc1nnc(NC(=O)c2ccccn2)s1 | 0% | u | 22µM* | u | u
Cc1[nH]c2ccc(C(=O)OCC(=O)NC3(C#N)CCCCC3)cc2c1C | u | u | -27% | u | 6.3µM*
CCOc1nc(Nc2cc(Cl)ccc2OC)nc(OCC)n1 | -5% | 6% | x | -3% | -17%
Cc1cccn2c(CNCC3(c4ccccc4)CCCC3)c(C(=O)N3CCOCC3)nc12 | -24% | 8.9µM* | -28% | -19% | u
CCCCNc1c(-c2ccc(OC)c(SC(C)CC)c2)nc2cnccn12 (stereo not given) | u | x | u | -18% | x
Cc1ccc2[nH]c3c(c2c1)CN(C(=O)CC1(c2ccccc2)CC(=O)N(Cc2cccnc2)C1=O)CC3 (stereo not given) | -5% | x | -13% | -17% | x
O=C(CCS(=O)(=O)c1ccccc1)Nc1nc(-c2cccs2)cs1 | -30% | u | u | 4µM* | -29%
CCc1cccc(C)c1NC(=O)C1CCN(S(=O)(=O)Cc2ccccc2)CC1 | -14% | -26%[46.1 µM] | 0% | -4% | 10%[46.1 µM]
c1ccc(COc2cccc(-c3cc4nc(NCCc5ccncc5)ccn4n3)c2)cc1 | 0% | x | -16% | -9% | x
Cc1ccccc1CNC(=O)C(C)n1nc(C)n2c(cc3occc32)c1=O (stereo not given) | 4% | 4%[46.1 µM] | -8% | -17% | x
CC(=O)C1=CCC(c2ccc(C)o2)N(S(=O)(=O)c2ccc(C)cc2)C1 (stereo not given) | -18% | x | i | 7% | x
C=CCOC(=O)C(C(C)=O)[C@@H](NC(=O)OC)c1ccc(F)cc1 (stereo not given in full) | x | 20%[14.2 µM] | x | x | x
CC1(C)C(=O)C=CC(=O)C(C)(C)C(=O)C=CC(=O)C(C)(C)C2=CC=C(O2)C(C)(C)C(=O)C=CC1=O | 7.9µM* | u | -10% | -2% | -19%
CN(CC(=O)O)c1ccc(/C=C/c2ccnc3ccccc23)cc1 | x | x | -2% | -4% | x

Screens from PubChem.
